# Screening data as filed in PubChem.
# The list is not random: actives were taken first. Their share in the collection is about 2%.
# Gli-Sufu block – antagonists of Gli-Sufu signaling | AID 588413 | inhibition, % at 5 µM | 340,000 tested, 0.74% active | Sufu-KO-LIGHT fibroblasts, Gli luciferase reporter luminescence;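 active = inhibition above about 55%, limit read from the data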;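 also: 0% = DMSO-treated cells and 100% = wells with medium but no cells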
# GalR3 antag – blocks the human galanin receptor 3; O60755; 360,000 tested, 0.44% active; inhibition, % at 3 µM; HEK293 GalR3-CNG cAMP membrane potential fluorescence; galR3 body fused to GalR1 C-terminus;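 active = inhibition above the screen-wide average plus 3 SD, cut at about 13% in these data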;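 also: forskolin and galanin both at EC90 stimulate the cells; cAMP rise reported by CNG channel membrane potential dye signal; 0% = forskolin plus galanin with DMSO and 100% = forskolin alone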
# Target sequence (O60755 1-299 limits assumed): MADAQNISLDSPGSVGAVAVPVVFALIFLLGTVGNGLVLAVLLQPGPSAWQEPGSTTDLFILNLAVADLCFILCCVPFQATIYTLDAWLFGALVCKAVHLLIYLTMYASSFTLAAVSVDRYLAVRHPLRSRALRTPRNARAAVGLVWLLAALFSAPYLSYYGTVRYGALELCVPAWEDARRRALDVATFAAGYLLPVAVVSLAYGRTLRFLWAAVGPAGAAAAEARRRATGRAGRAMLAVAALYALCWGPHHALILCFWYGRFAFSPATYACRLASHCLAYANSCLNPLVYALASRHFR
# Jurkat NFkB inh – lowers PMA/ionomycin-induced NF-kB signal in Jurkat cells; 330,000 tested, 0.53% active; AID 435003; PMA/ionomycin-induced NF-kB luciferase reporter, luminescence; inhibition, % at 4 µM; in the data active = inhibition above about 50%
# COUP-TFII inh – blocks human COUP-TFII nuclear receptor; P24468; HEK293T NGFI-A luciferase reporter, luminescence; inhibition, % at 8.6 µM; 370,000 tested, 0.7% active;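 active = inhibition above a per-plate cutoff, mean inhibition of test wells between control levels plus 3 SD, cut at about 38% in these data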;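 also: cells cotransfected with COUP-TFII expression vector driving the NGFI-A reporter; 0% = median of COUP-TF2 test wells and 100% = reporter-only cells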
# 697 NFkB inh – inhibitors of the PMA/ionomycin-induced NF-kB reporter in 697 B cells; AID 435022; 330,000 tested, 0.33% active; inhibition, % at 4 µM; 697 B-cell NF-kB luciferase reporter, 16 h; in the data active = inhibition above about 35%
# An asterisk follows results filed as active; nt = no result shown.
SMILES,Gli-Sufu block,GalR3 antag,Jurkat NFkB inh,COUP-TFII inh,697 NFkB inh
CCCC1CCC2(CC1)CCC2OC(=S)Nc1ccccc1C(F)(F)F (stereo not given),nt,nt,nt,-9,nt
COCCCN1CCC2(CCC(c3ccccc3)CC2)C1=O (stereo not given),nt,nt,nt,-22,nt
CNCC(=O)Nc1ccc(Cl)c(C(F)(F)F)c1,-2,-3,-4,-10,8
COc1ccc(C2(C)NC(=O)N(CC(=O)Nc3ccc(-c4nc5ccc(C)cc5s4)cc3)C2=O)cc1 (stereo not given),-90,-4,-81,-32,-104
O=C1C(Nc2ccc(O)cc2)=C/C(=N/S(=O)(=O)c2cccs2)c2ccccc21,94*,-9,nt,78*,nt
COC(=O)[C@]12C[C@H](CC(=O)NCCC(C)C)C(=O)N(Cc3cccc4ccccc34)C1=C[C@H](C(C)(C)C)O[C@@H]2C,nt,nt,nt,10,nt
Clc1ccc(SCNc2ccccc2Cl)cc1,4,-4,-1,39*,1
CN(c1nc2ccccc2[nH]c1=O)C1CCCCC1,57*,-7,0,-4,-13
Cn1nccc1C(=O)N/N=C/c1c(O)ccc2ccccc12,85*,0,45,-46,-3
O=[N+]([O-])c1cc(C(F)(F)F)ccc1N1CCN(S(=O)(=O)c2ccc3ccccc3c2)CC1,6,16*,23,17,-11
CC1(C)C=C2C(N(Cc3ccc4c(c3)OCO4)C(=N)N2C(=O)OCc2ccccc2)n2c(=O)n(-c3ccccc3)c(=O)n21 (stereo not given),nt,nt,nt,-4,nt
O=C(CN1CCOCC1)Nc1ncc(Cc2ccccc2Cl)s1,-2,-2,-4,2,-9
NC(=S)NN=Cc1nccc2ccccc12,65*,-1,nt,-41,nt
CCN1CCN(Cc2ccc(NC(=O)c3ccc(C)c(NC(=O)c4cncc(-c5cccs5)c4)c3)cc2C(F)(F)F)CC1,72*,nt,nt,nt,nt
COc1ccc(/C=C/C(=O)Nc2ccccc2F)cc1S(=O)(=O)N1CCOCC1,-5,-4,-2,12,2
CN(C)CCN1C(=O)c2cccc3cc([N+](=O)[O-])cc(c23)C1=O,69*,-7,nt,-92,nt
COc1cccc2c1C(=N)c1c(O)c3c(c(O)c1C2=O)CC(O)(C(C)=O)CC3OC1CC(N)C(O)C(C)O1 (stereo not given),75*,nt,nt,nt,nt
COc1ccc(C(=O)Nc2nc3ccccc3s2)cc1OC,-103,-4,-69,-53,-141
O=c1c2ccccc2nc(/C=C/c2ccc([N+](=O)[O-])o2)n1CCCO,71*,-2,10,-32,-3
COc1cccc2[nH]c3c(N4CCCCC4)ncnc3c12,5,96*,-10,-33,-13
COc1ccc(CNS(=O)(=O)/C=C/c2ccc(F)cc2CNC(=O)OC(C)(C)C)cc1,nt,nt,nt,-4,nt
CCC(=O)NC(c1ccc(Cl)cc1Cl)c1ccc2cccnc2c1O (stereo not given),89*,-2,37,-16,-99
Cc1nn(-c2ccccc2)c2sc(C(=O)N3CCC4(CC3)OCCO4)cc12,nt,nt,nt,-10,nt
CCCCCn1nnnc1C1(C)CCSCC(=O)N1Cc1ccco1 (stereo not given),nt,nt,nt,-5,nt
CC(C)(C)OC(=O)NCc1ccc(CNC(=O)c2nc[nH]c2C(=O)NCc2ccc(CNC(=O)OC(C)(C)C)cc2)cc1,36,-1,1,47*,-45
SMILES,Gli-Sufu block,GalR3 antag,Jurkat NFkB inh,COUP-TFII inh,697 NFkB inh
COc1ccc(C2c3c(ncn(CCCO)c3=N)Oc3ccc4ccccc4c32)cc1 (stereo not given),0,-3,28,-17,17
Cc1onc(C(=O)N2CCN(C(c3ccc(Cl)cc3)c3ccc(Cl)cc3)CC2)c1[N+](=O)[O-],nt,nt,nt,13,nt
CCOC(=O)[C@@]12CN(C(=O)OC(C)(C)C)CC=C1N(Cc1ccc(OC)cc1)C(=O)[C@H]2CC(=O)NCC1CCCCC1,nt,nt,nt,13,nt
Cc1ccc(N(CC(=O)Nc2cc(C)cc(C)c2)S(=O)(=O)c2c(C)noc2C)cc1,68*,-3,11,-3,-30
CC(=O)NC(c1ccc(Cl)cc1)c1ccc2cccnc2c1O (stereo not given),80*,-10,nt,14,nt
CN(C)C(=O)c1ccc(NC(=O)CC2SC(N3CCCC3)=NC2=O)cc1 (stereo not given),-2,-2,10,6,5
O=c1c(Br)ccc(Br)cc1Br,4,6,nt,53*,nt
COc1ccc(CCNc2ccncn2)cc1,36,-6,3,20,-7
CCCCNC(=O)CNC(=O)c1nn(-c2ccc(OC)cc2OC)c(=O)c2ccccc12,8,-5,-8,6,5
COC(=O)[C@H](C(C)C)N1Cc2nnn(Cc3ccc(C)cc3)c2-c2cc(F)ccc2S1(=O)=O,nt,nt,nt,3,nt
Cn1cccc1C(=O)N1CCN(S(=O)(=O)c2cccc3ccccc23)CC1,nt,nt,nt,-6,nt
Cc1ccc(N(C(=O)CCl)C(C(=O)NC2CCCCC2)c2cccnc2)cc1C (stereo not given),93*,3,nt,21,nt
O=C(Nc1nc(-c2ccccn2)cs1)c1cc(Cl)ccc1[N+](=O)[O-],65*,-5,35,21,5
C[C@@H](CO)NC(=O)c1ccc2c3n(nc2c1)-c1ccc(Cl)cc1CO3,-96,-2,-61,-31,-97
Cc1ccc(NC2=C/C(=N\S(=O)(=O)c3cccs3)c3ccccc3C2=O)c(C)c1,65*,nt,-10,nt,-189
O=C(NCCc1ccccc1)C(c1cccs1)N(C(=O)CCl)c1ccc(Cl)cc1 (stereo not given),95*,-6,48,0,27
CCCCCCNC(=O)C1CSCCS(=O)(=O)N1Cc1ccccc1 (stereo not given),nt,nt,nt,-21,nt
CCOC(=O)/C(=C\c1cccnc1)C(=O)c1cc(C(C)=O)c(Nc2ccccc2)s1,60*,nt,16,nt,-8
COCCCN1C(=O)c2[nH]nc(-c3cc(C)cc(C)c3O)c2C1c1ccc(O)c(OC)c1 (stereo not given),8,2,1,-13,8
Cc1nnc(-c2ccccc2)c(=O)n1/N=C/c1c(O)ccc2ccccc12,91*,-1,10,2,-31
CC(=NNC(=S)SCc1ccccc1)c1ccccn1,78*,2,nt,0,nt
CC[C@H](C)[C@@H](CN[C@H](CCCCNC)CNC)NCC1CCCC1,3,-2,8,-11,10
CN(C)S(=O)(=O)c1cccc(NC(=S)Nc2cccc3cnccc23)c1,-1,1,nt,44*,nt
Cc1ccc(Cc2cnc(NC(=O)c3ccco3)s2)cc1,-75,-8,-94,-44,-236
COc1ccc(C(=O)N2CCN(c3cccc(Cl)c3)CC2)cc1,11,1,-6,-5,5
COC1=C[C@H](C(=O)N[C@H]2CCCC[C@@H]2NC(C)=O)[C@@]2(C)Cc3ccccc3[C@H]2CC1=O,nt,nt,nt,4,nt
